From PubChem BioAssay
Hits are enriched below; roughly 12% of the tested compounds scored in any of these assays.
PLK1 PBD inh: inhibitors of human PLK1 polo-box domain binding; P53350; Plk1 PBD binding of FITC phosphopeptide, fluorescence polarization; Potency, µM, without a hit: max response, negative = inhibition, usual class: inhibitors; actives 2.8% (n = 360,000); AID 720504; further: potency means the concentration at half of the fitted maximal effect; series mostly up to about 57 µM; on the % scale 0 is the no-effect control and ±100 the full control effect; nearly all actives have a fitted effect of over 65% in size
BAZ2B inh: inhibitors of human BAZ2B bromodomain | AlphaScreen BAZ2B-H3K14Ac peptide displacement | Potency, µM (titrated, usually from 114 µM), without a hit: at the top dose activity change, negative = inhibition, hits mostly inhibitors | actives 4.4% (n = 360,000); further: potency means the concentration at half of the fitted maximal effect; on the % scale 0 is the no-effect control and ±100 the full control effect; nearly all actives have a fitted effect of over 60% in size
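AlphaScreen displacement: compounds (up to 110uM) incubated 30 min at room temperature with a preformed 50 nM BAZ2B/50 nM biotinylated H3K14Ac peptide complex in PBS pH 7.4 with Tween-20. Donor and acceptor beads at 10 ug/mL final added, 20 min light-protected before reading.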
JMJD2A Tudor: blocks the human JMJD2A Tudor domain; AlphaScreen JMJD2A-Tudor / H3K4me3 peptide binding; O75164; AID 504339; actives 4.4% (n = 390,000); Potency, µM (series often up to 114 µM), for the others: at the highest dose activity change, negative = inhibition, hits mostly inhibitors; further: potency means the concentration at half of the fitted maximal effect; on the % scale 0 is the no-effect control and ±100 the full control effect; nearly all actives have a fitted effect of over 50% in size
PI5P4K alpha inh: blocks human PI5P4K alpha kinase activity | P48426 | PI5P4Kalpha enzyme, ADP-Glo luminescence, 60 min; hits give low values | max response, % | actives 1.2% (n = 330,000); active means max response of -50% or lower; inconclusive means between -30% and -50%; inactive means -30% or higher; further: value at the top dose of about 77 µM; on the % scale 0 is the no-effect control and ±100 the full control effect
Target sequence (P48426 whole entry, looked up): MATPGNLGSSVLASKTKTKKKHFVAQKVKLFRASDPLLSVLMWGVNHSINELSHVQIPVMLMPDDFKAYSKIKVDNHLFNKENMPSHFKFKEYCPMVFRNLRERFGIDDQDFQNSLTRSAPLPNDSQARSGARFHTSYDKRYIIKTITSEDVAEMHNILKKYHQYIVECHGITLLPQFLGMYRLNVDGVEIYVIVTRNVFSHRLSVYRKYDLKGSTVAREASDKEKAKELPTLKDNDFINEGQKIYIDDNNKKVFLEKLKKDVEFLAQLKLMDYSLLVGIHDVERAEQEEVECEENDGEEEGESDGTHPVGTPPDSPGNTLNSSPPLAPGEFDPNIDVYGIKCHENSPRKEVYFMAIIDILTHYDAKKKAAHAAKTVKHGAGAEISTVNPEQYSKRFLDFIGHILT
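Enzyme plus substrate dispensed, test compounds pinned in, then ATP (5 microM final) added. After 60 min at RT, ADP-Glo reagent 1 for 45 min and reagent 2 for 30 min preceded luminescence imaging.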
G9a block: inhibitors of human histone lysine methyltransferase G9a. actives 8.8% (n = 350,000). AID 504332. Q96KQ7. G9a H3K9 monomethylation, AlphaScreen, 2 h. Potency, µM (series often up to 102 µM), without a hit: top-dose activity, negative = inhibition, actives largely listed as inhibitors; further: potency means the concentration at half of the fitted maximal effect; on the % scale 0 is the no-effect control and ±100 the full control effect; nearly all actives have a fitted effect of over 75% in size
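G9a (20 nM) was preincubated 15 min with compound, then reacted 2 h at room temperature with 500 nM biotin-H3K9 peptide and 20 µM SAM. Monomethyl-H3K9 detected by AlphaScreen using anti-H3K9me1 antibody.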
HP1b binding inh: inhibitors of HP1-beta chromodomain binding to methylated histone tails. P83916. AlphaScreen HP1-beta / biotin-H3K9me3 peptide binding. Potency, µM (series often up to 114 µM), for the others: top-dose activity change, negative = inhibition, most hits filed as inhibitors. actives 0.56% (n = 390,000). AID 540317; further: potency means the concentration at half of the fitted maximal effect; nearly all actives have a fitted effect of over 70% in size
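HP1-beta protein (50 nM final) preincubated 30 min at room temperature with biotinylated H3(1-18)K9me3 peptide (50 nM) in PBS pH 7.4, 0.01% Tween-20, then compound added for 30 min. AlphaScreen streptavidin donor/nickel chelate acceptor beads (10 ug/mL final), 30 min dark, luminescence read.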
Numbers without * were called inactive; [ ] = dose if it differs, or a comment. Unless noted, the call rests on the fitted dose curve; in most records, active means well fitted curve in the direction sought with a large enough effect; inconclusive means small, poorly fitted or top-dose-only effect, or another doubt; inactive means no such curve, though single readings can be large; an effect the other way counts as inactive or inconclusive.

CN[C@@H]1[C@H](O[C@@H]2O[C@H](CO)[C@@H](N)[C@H](O)[C@@H]2O)O[C@H]2C[C@@H](N)[C@@H](O[C@H]3[C@@H](O)[C@H](O)[C@H](N)C[C@@H]3N)O[C@H]2[C@H]1O was read as G9a block 43%[21.5 µM].
Screening C(=C\c1ccccc1)/CSc1nnc(-c2cnccn2)n1Cc1ccco1 returned PLK1 PBD inh -19%, BAZ2B inh -34%, JMJD2A Tudor inconclusive, PI5P4K alpha inh -22, G9a block 10µM* and HP1b binding inh 6%.
For CC(C)OCC(O)CCc1n[nH]c(=S)n1-c1ccccc1 (centres undefined) the results were PLK1 PBD inh -13%, BAZ2B inh 12%, JMJD2A Tudor 6.3µM*, PI5P4K alpha inh 5, G9a block 3.5µM* and HP1b binding inh 28%.
O=C(NNC(=S)Nc1cccc(Cl)c1)c1ccccc1 was read as PLK1 PBD inh -26%, BAZ2B inh -9%, JMJD2A Tudor -21%, PI5P4K alpha inh 0, G9a block 35µM* and HP1b binding inh 19%.
`CN1/C(=C\C(=S)NC(=O)c2cccc(Br)c2)C(C)(C)c2ccccc21` gave PLK1 PBD inh -18%, BAZ2B inh 10µM*, JMJD2A Tudor 20µM*, PI5P4K alpha inh -1, G9a block 14µM* and HP1b binding inh inconclusive.
For CCc1ccc(C(=O)NC(Cc2c[nH]c3ccccc23)C(=O)OCC(=O)c2ccc(Br)cc2)cc1 (centres undefined) the results were BAZ2B inh -10%, JMJD2A Tudor -21%, G9a block -26%[59 µM] and HP1b binding inh 8%.
For Cc1c(P(=S)(c2ccccc2)c2ccccc2)c2ccccc2n1CCCc1ccccc1 the results were JMJD2A Tudor -2%.
`CC(=O)NNC(=O)CN1C(=O)/C(=C/c2ccccc2)SC1=S` gave PLK1 PBD inh -11%, BAZ2B inh -7%, JMJD2A Tudor -27%, PI5P4K alpha inh 1, G9a block 27%[59 µM] and HP1b binding inh 37%.
Cc1nc2c([nH]1)c(=O)n(C)c(=O)n2Cc1ccco1 was read as JMJD2A Tudor -11%, G9a block -16%[59 µM] and HP1b binding inh 21%.
For Nc1[nH]n(-c2ccccc2)c(=O)c1N=Nc1ccc2ncsc2c1 the results were PLK1 PBD inh 27µM*, BAZ2B inh inconclusive, JMJD2A Tudor -21%[11.4 µM], PI5P4K alpha inh inconclusive and HP1b binding inh -29%.
`Cc1cccc(N(C)S(=O)(=O)c2c(C(=O)N3CCCCCC3)c(C)n(C)c2C)c1` gave BAZ2B inh -15%, JMJD2A Tudor -32%, G9a block 14%[59 µM] and HP1b binding inh 7%.
Screening COc1ccc(C)cc1NC(=O)Cn1c(=O)n(Cc2nc(C)no2)c(=O)c2ccccc21 returned BAZ2B inh -4%, JMJD2A Tudor 1%, G9a block inconclusive and HP1b binding inh 36%.
`Cc1c(P(=S)(c2ccccc2)c2ccccc2)c2ccccc2n1C(=O)NCc1ccc(F)cc1` gave JMJD2A Tudor -16%.
O=S(=O)(c1ccc(OC(F)(F)F)cc1)N1CCC(O)(c2cccc(C(F)(F)F)c2)CC1 was read as PLK1 PBD inh 27µM*, BAZ2B inh 3%, JMJD2A Tudor -15%, PI5P4K alpha inh -1, G9a block -1% and HP1b binding inh 30%.
CC(NC(=O)COC(=O)c1c[nH]c2ccccc12)c1ccccc1 (centres undefined) was read as PLK1 PBD inh 4%, JMJD2A Tudor -2%, PI5P4K alpha inh 4 and HP1b binding inh 17%.
